Measurements as given in PubChem BioAssay AID1220 (Sanford-Burnham Center for Chemical Genomics, 2008).
The whole screen tested about 190,000 compounds, of which about 1,300 (0.68%) were called active. The sample as a whole holds a higher share of actives than the screen did. Unmarked numbers belong to inactive results. Cut-off read from the data, not from the text of the source: active = inhibition above about 50%; inactive = the rest.

These molecules were tested against Mannose-6-phosphate isomerase (Homo sapiens) (UniProt P34949) (assay: human PMI inhibitors, high substrate, primary screen, biochemical, fluorescence intensity, high mannose 6-phosphate (AID 1220)). Details: recombinant PMI enzyme, coupled fluorescence intensity; at 20 µM; hits give high values.
Mannose-6-phosphate isomerase (Homo sapiens), sequence (P34949 whole entry, looked up): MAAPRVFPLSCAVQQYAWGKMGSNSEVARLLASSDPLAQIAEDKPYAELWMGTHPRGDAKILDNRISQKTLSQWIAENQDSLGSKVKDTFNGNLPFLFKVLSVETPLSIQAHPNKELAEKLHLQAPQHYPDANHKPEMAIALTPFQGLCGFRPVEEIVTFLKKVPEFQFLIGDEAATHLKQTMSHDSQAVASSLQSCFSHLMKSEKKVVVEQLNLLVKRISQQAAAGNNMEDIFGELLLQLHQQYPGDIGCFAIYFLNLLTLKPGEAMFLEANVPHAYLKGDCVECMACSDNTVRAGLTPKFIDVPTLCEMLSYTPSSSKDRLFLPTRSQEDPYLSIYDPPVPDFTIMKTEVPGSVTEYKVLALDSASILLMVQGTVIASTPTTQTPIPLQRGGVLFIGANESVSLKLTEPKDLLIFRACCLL
Molecule `Oc1ccc2ccccc2c1/C=N/c1nc2c(s1)CCCC2` has an inhibition of 46.1%.
`Cc1nc2ccccc2nc(C)c1=NO` was tested, and the inhibition was 54.2% (active).
With `CN(C)/C=N/C1=C(C#N)C(c2cccs2)c2ccc3ccccc3c2O1` (configuration not stated) the inhibition was 55.2% (active).
For `CCCCN(C)C1=CC2=CC(=C(C#N)C#N)CCC2CC1` (configuration not stated), the inhibition was 51.1% (active).
`CC(C)(C)NCC(=O)N/N=C/c1ccc(OCc2ccccc2)cc1` gave an inhibition of -4.4%.
`Nc1nc2n(n1)C(=O)CC(c1ccccc1[N+](=O)[O-])N2` (configuration not stated) showed an inhibition of 9.2%.
In the case of `COc1ccc(CNCC(O)(c2ccccc2)c2ccccc2)cc1OC`, the inhibition was -0.4%.
In the case of `COc1ccc(N2CCN(c3nc4ccc(C)cn4c(=O)c3C=O)CC2)cc1`, the inhibition was 56.9% (active).
`Cc1ccc(S(=O)(=O)Cc2ccc(C(=O)N3CCc4ccccc4C3)o2)cc1` showed an inhibition of -0.7%.
`Cc1nc2ccc(Cl)cc2nc(C)/c1=N\O` gave an inhibition of 32.9%.
`CCN1CCN(C(=O)c2ccccc2NS(=O)(=O)c2ccc(Cl)cc2)CC1` showed an inhibition of -3.6%.
`COc1cc(C2CC(=O)N3CN(c4ccccc4C)CSC3=C2C#N)cc(OC)c1OC` (configuration not stated) gave an inhibition of 11.4%.
Work on `Nc1c(C(=O)NCc2ccccc2)c2nc3ccccc3nc2n1CCCN1CCOCC1` yielded an inhibition of 49%.
`C#Cc1ccc([C@H]2C=C(C(=O)O)O[C@@H](OCc3ccc(CO)cc3)C2)cc1` showed an inhibition of 9.9%.
In the case of `C=CCSc1nc(-c2ccc3c(c2)OCO3)cc(C(F)(F)F)c1C#N`, the inhibition was 11.5%.
In the case of `CCn1c(SCC(=O)N/N=C/c2ccc(C)o2)nnc1-c1ccccc1`, the inhibition was 3.1%.
With `CCNc1ccc(C(=O)OCC)cc1NC(=O)c1cccc(S(=O)(=O)N(C)c2ccccc2)c1` the inhibition was 50.1% (active).
For `COc1ccc(C(=O)N/C(=C/c2cccs2)c2nc3ccccc3[nH]2)cc1OC`, the inhibition was 3.9%.
Work on `CC(C)OCc1c(C(=O)OC/C(O)=C(\C#N)c2nc3ccccc3[nH]2)oc2ccccc12` yielded an inhibition of 28.4%.
In the case of `COc1ccc(OCC(=O)Nn2c(-c3ccc(C)cc3)nc3ccccc3c2=O)cc1`, the inhibition was 12.7%.
`Cn1c(SCC(=O)Nc2cccc3ccccc23)nc(O)cc1=O` gave an inhibition of 26.1%.
`Nc1ccc(N2CCCCC2)c(Cl)c1` showed an inhibition of 2.9%.
Molecule `COc1ccc(NC(=O)CN2CCN(CC(=O)Nc3ccc4c(c3)OCO4)CC2)cc1` has an inhibition of 0.8%.
`Cc1nc2ccc(NC(=S)NCCCO)cc2nc1C` showed an inhibition of -2.9%.
In the case of `Cc1ccc(OCC(=O)NCc2ccco2)c([N+](=O)[O-])n1`, the inhibition was 1.9%.
Molecule `FC(F)(F)c1ccc(N2CCOCC2)c(NC2=NCCCCC2)c1` has an inhibition of 2.9%.
`COc1ccc(OC)c(NC(=O)Nc2ccccc2C)c1` showed an inhibition of 1.9%.
Work on `COc1ccc(NC(=O)c2ccc(Br)o2)cc1` yielded an inhibition of 13.3%.
In the case of `COc1ccc2c(c1)-c1nc(NC(=O)c3ccco3)sc1CC2`, the inhibition was 32.9%.
`COc1cc([N+](=O)[O-])cc2cc(C(=O)NC(C)(C)C)c(=O)oc12` was tested, and the inhibition was 15.7%.
In the case of `N#C/C(=C\c1ccc(-c2ccccc2[N+](=O)[O-])o1)C(=O)Nc1nc(-c2cccs2)cs1`, the inhibition was 53.1% (active).
Molecule `C/C(CCc1ccco1)=N/NC(=O)CCC(=O)Nc1ccc(Br)cc1` has an inhibition of 7.1%.
For `CC1(C)Cc2c(ccc3ccccc23)C2=C(C(=O)N3CCCC3)C(=O)C(=O)N21`, the inhibition was 56% (active).
`CCOC(=O)CNC(=O)CSc1nnc(-c2ccco2)n1N` gave an inhibition of 6.3%.
Work on `CCOC(=O)c1ccccc1N=N/C(C(C)=O)=C(/C)O` yielded an inhibition of 3.4%.
`C/C(CC(=O)N1CCN(C=O)CC1)=N\NC(=O)c1ccc(Cl)cc1` gave an inhibition of 3.6%.
`Nc1nn2c(-c3ccccc3)cc(=O)[nH]c2c1N=Nc1ccc(Br)cc1` showed an inhibition of 12.3%.
With `Cc1nnc(N/N=C/c2ccccc2O)n1N` the inhibition was 52.5% (active).
For `C=CCn1c(SCC(=O)c2ccc(Cl)cc2)nnc1-c1ccc2c(c1)OCO2`, the inhibition was -0.6%.
`CCOc1cc(N2CCOCC2)c(OCC)cc1NC(=O)CSc1ncccn1` was tested, and the inhibition was 50.6% (active).
`Cc1ccc(S(=O)(=O)N(C)C)cc1NC(=O)COC(=O)c1n[nH]c(=O)c2ccccc12` showed an inhibition of -8%.
In the case of `Cc1cc(C)cc(NC(=S)/C(=C(\[O-])c2ccc(Cl)s2)[n+]2cccc(C)c2)c1`, the inhibition was 51.9% (active).
In the case of `O=C(Nc1ccc2nsnc2c1)N1CCCCC1`, the inhibition was 24.1%.
Molecule `COc1ccc(Cn2c(N)c(C#N)c3nc4ccccc4nc32)cc1` has an inhibition of 15.1%.
Molecule `COc1ccc(-c2csc(/C(C#N)=C\c3ccc(OC)c([N+](=O)[O-])c3)n2)cc1` has an inhibition of 3.4%.
With `O=C1c2ccccc2C(=O)c2c1cccc2N1CCCC1` the inhibition was 19.4%.
`COc1ccc(NC(=O)c2ccc(NC(=O)C(C)C)cc2)c([N+](=O)[O-])c1` gave an inhibition of 1.6%.
For `COc1ccc(CCNC(=O)COC(=O)/C=C/c2cc(OC)c(OC)c(OC)c2)cc1OC`, the inhibition was -0.4%.
For `CCNc1sc(C(=O)c2cccs2)c(N)c1-c1nc2ccccc2s1`, the inhibition was -5.3%.
With `COC(=O)Nc1cccn(Cc2c(Cl)cccc2Cl)c1=O` the inhibition was 58.7% (active).
`O=C(NCc1ccc(N2CCCC2=O)cc1)c1cn(CCc2ccccc2)nn1` was tested, and the inhibition was 3.8%.
For `CN1C(=O)CC(N2CCC(C(N)=O)CC2)C1=O` (configuration not stated), the inhibition was -4%.
For `CN(C)S(=O)(=O)c1cccc(N2C(=O)CC3(CCCCC3)CC2=O)c1`, the inhibition was 0.9%.
Work on `Cc1cc(/C=C2\SC(N)=NC2=O)c(C)n1-c1ccc(F)cc1` yielded an inhibition of 32.4%.
With `COc1ccc(NC2SC(=O)N(CC(=O)O)C2=O)cc1` (configuration not stated) the inhibition was 12.1%.
With `COc1ccccc1OCC(=O)Sc1ccc(C)cc1` the inhibition was 13%.
`COc1cccc(OC)c1C(=O)NC(=S)Nc1ccc2oc(=O)ccc2c1` was tested, and the inhibition was 10.5%.
Work on `Nc1n[nH]c(-c2ccccc2[N+](=O)[O-])n1` yielded an inhibition of -2.3%.
For `COc1ccc(/C=N/c2oc(C)c(C)c2C#N)c(OC)c1`, the inhibition was 51.5% (active).
For `COC(=O)c1c(NC(=O)CN2C(=O)c3ccccc3C2=O)sc(Cc2ccc3c(c2)OCO3)c1C`, the inhibition was 1.6%.
`Cc1cccc(-c2n[nH]c(=S)n2C)c1` gave an inhibition of -8.8%.
For `CNC(=O)c1ccc(-c2sc3nc(N4CCOCC4)c4c(c3c2N)CCCC4)o1`, the inhibition was 55.4% (active).
For `CCN1C2=C(C(=O)CCC2)C(c2ccc(O)cc2)C2=C1CCCC2=O`, the inhibition was -9.2%.
Molecule `CCOC(=O)c1cc2c(ccn2C)n1Cc1cc(C)ccc1C` has an inhibition of 22.9%.
`O=c1[nH]c2cc3c(cc2cc1CN(Cc1nnnn1CC1CCCO1)C1CCCC1)OCO3` (configuration not stated) showed an inhibition of -6.2%.
`N#CC1=C(N)Oc2[nH]c(=S)[nH]c(=O)c2C12C(=O)Nc1ccccc12` (configuration not stated) showed an inhibition of 46.2%.
Molecule `O=C(C[n+]1ccc(-c2cc(C(=O)Nc3cccc(C(F)(F)F)c3)c3ccccc3n2)cc1)c1cccc([N+](=O)[O-])c1` has an inhibition of -6.2%.
`CCOc1cccc(C=Nc2cc(C)cc(C)c2O)c1O` was tested, and the inhibition was 7%.
For `COc1ccccc1-c1nnc(NC(=O)C(C)Sc2nncn2C)s1` (configuration not stated), the inhibition was -2.2%.
`CCN(CC)C(=S)SCC(=O)c1ccccc1` showed an inhibition of 7.7%.
Work on `Cc1cc(NC(=O)CN2C(=O)/C(=C/c3cccc(Br)c3)SC2=S)no1` yielded an inhibition of -9.8%.
Work on `CCN(CC)CCOC(=O)c1ccc(NC(=O)CNC(=O)C2CCCCC2)cc1` yielded an inhibition of -12.4%.
In the case of `Oc1ccc2ccccc2c1/C=N/n1cnnc1`, the inhibition was 40.6%.
`CC(=O)N1CCC(N(CCCOC(C)C)C(=O)Nc2ccc(C)c(C)c2)CC1` gave an inhibition of 0.4%.
`Cc1cc(C)nc(N2N=C(c3ccccc3)CC2=O)n1` was tested, and the inhibition was 26.8%.
`Cc1ccccc1Cc1ccc(Cl)nn1` gave an inhibition of -8.8%.
`CC1=CC(=O)C(C(C)C)=CC1=NC(=O)c1ccc(C)cc1` was tested, and the inhibition was 79% (active).
`CN1C(=S)SC(N(O)C(=O)Nc2cccc3ccccc23)C1(C)C` (configuration not stated) was tested, and the inhibition was 62.9% (active).
For `COc1ccc(CCN2C(=O)CC(NCc3ccc4c(c3)OCO4)C2=O)cc1OC` (configuration not stated), the inhibition was 51% (active).
With `COc1cc2ccnc(Cc3cccc(OC)c3OC)c2cc1OC` the inhibition was 44.9%.
Molecule `CCOc1cc(N2CCOCC2)c(OCC)cc1NC(=O)c1ccc(NC(C)=O)cc1` has an inhibition of 26.1%.
`Cn1c(/C(C#N)=C/c2cccc(O)c2)nc2ccccc21` showed an inhibition of 6.4%.
Work on `O=S(=O)(NCc1ccncc1)c1ccccc1` yielded an inhibition of -9.4%.
Molecule `CCn1ncc(Br)c1C(=O)Nc1ccc2c(c1)OCCO2` has an inhibition of 0.3%.
In the case of `CCOc1cc(N2CCCC2)ccc1[N+](=O)[O-]`, the inhibition was 53.4% (active).
Work on `CC1(O)C(=O)c2ccccc2N(c2ccccc2)C1=O` (configuration not stated) yielded an inhibition of -4.8%.
`O=C1NC(=S)S/C1=C\c1ccc(SCc2ccco2)o1` showed an inhibition of 7.7%.
For `CC(C)(C)NC(=S)Nc1cccc(C(F)(F)F)c1`, the inhibition was 2.1%.
For `CCCSc1cc(NCCOC(C)=O)c([N+](=O)[O-])c2nonc12`, the inhibition was 57.6% (active).
Molecule `OC1CCCN(Cc2cn(Cc3ccccc3)nc2-c2cc3ccccc3o2)C1` (configuration not stated) has an inhibition of 15.3%.
In the case of `COc1cc(/C=C(\C#N)c2nc3ccccc3[nH]2)c([N+](=O)[O-])cc1OCc1ccccc1`, the inhibition was 66.5% (active).
Molecule `CCN(CC)C(=O)N1c2ccccc2CC(N(CC)CC)c2ccccc21` (configuration not stated) has an inhibition of -19.4%.
